According to PubChem BioAssay:
Activity calls are given as the source filed them.

Tests used:
[1] = test system: Plasmodium falciparum Sir2 (PF13_0152, Sir2A); assay: pfSir2 binders on small-molecule microarrays, primary screen, biochemical, small-molecule microarray, 635 nm fluorescence (AID 1098); conditions: small-molecule microarray binding, fluorescence 635 nm; higher = more signal;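 further: score merges spot fluorescence intensity with its signal-to-noise ratio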
[2] = small-molecule microarray binders of probe aDKK1, primary screen, biochemical, biotinylated probe, 635/667 nm fluorescence (AID 1099); conditions: higher = more signal;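 further: score merges 667nm spot fluorescence with signal to noise across triplicate slides; reference of the scale not given here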
[3] = small-molecule microarray binders of probe aCHRDL2, primary screen, biochemical, biotinylated probe, 635/667 nm fluorescence (AID 1100); conditions: higher = more signal
[4] = splicing luciferase reporter signal modulators, primary screen, spliceosome inhibition project, cell-based, HEK293, splice +/- reporter (AID 1101); conditions: luminescence, 24 h, higher = more signal, called active from +8 up or from −8 down;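 further: HEK293 cells carrying a splicing-competent luciferase reporter gene; test concentration not given here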
[5] = molecular target: Fibroblast growth factor 10 (Homo sapiens) (UniProt O15520); assay: FGF10 binders on small-molecule microarrays, primary screen, biochemical, small-molecule microarray, 635 nm fluorescence (AID 1102); conditions: FGF10 binding, fluorescence 635 nm, higher = more signal
Fibroblast growth factor 10 (Homo sapiens), sequence (O15520 whole entry, looked up): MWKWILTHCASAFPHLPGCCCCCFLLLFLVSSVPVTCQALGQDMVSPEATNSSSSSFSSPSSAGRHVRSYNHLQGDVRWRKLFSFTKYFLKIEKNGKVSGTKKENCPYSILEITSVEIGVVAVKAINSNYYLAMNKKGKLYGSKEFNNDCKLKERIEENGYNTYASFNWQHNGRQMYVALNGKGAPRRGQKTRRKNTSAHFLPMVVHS

[6] = test system: glycogen synthase kinase-3 (GSK3A per assay name; protocol says GSK3B); assay: GSK3 binders on small-molecule microarrays, primary screen, biochemical, small-molecule microarray, 635 nm fluorescence, GSK3A (AID 1103); conditions: small-molecule microarray binding, fluorescence 635 nm; higher = more signal; further: the record names both GSK3A and GSK3B
[7] = molecular target: Epidermal growth factor receptor (Homo sapiens) (UniProt P00533); assay: EGFR binders on small-molecule microarrays, primary screen, biochemical, small-molecule microarray, 635 nm fluorescence (AID 1104); conditions: EGFR binding, higher = more signal;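 further: score merges 667 nm emission intensity with spot signal to noise over triplicate slides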
Epidermal growth factor receptor (Homo sapiens), sequence (P00533 whole entry, looked up): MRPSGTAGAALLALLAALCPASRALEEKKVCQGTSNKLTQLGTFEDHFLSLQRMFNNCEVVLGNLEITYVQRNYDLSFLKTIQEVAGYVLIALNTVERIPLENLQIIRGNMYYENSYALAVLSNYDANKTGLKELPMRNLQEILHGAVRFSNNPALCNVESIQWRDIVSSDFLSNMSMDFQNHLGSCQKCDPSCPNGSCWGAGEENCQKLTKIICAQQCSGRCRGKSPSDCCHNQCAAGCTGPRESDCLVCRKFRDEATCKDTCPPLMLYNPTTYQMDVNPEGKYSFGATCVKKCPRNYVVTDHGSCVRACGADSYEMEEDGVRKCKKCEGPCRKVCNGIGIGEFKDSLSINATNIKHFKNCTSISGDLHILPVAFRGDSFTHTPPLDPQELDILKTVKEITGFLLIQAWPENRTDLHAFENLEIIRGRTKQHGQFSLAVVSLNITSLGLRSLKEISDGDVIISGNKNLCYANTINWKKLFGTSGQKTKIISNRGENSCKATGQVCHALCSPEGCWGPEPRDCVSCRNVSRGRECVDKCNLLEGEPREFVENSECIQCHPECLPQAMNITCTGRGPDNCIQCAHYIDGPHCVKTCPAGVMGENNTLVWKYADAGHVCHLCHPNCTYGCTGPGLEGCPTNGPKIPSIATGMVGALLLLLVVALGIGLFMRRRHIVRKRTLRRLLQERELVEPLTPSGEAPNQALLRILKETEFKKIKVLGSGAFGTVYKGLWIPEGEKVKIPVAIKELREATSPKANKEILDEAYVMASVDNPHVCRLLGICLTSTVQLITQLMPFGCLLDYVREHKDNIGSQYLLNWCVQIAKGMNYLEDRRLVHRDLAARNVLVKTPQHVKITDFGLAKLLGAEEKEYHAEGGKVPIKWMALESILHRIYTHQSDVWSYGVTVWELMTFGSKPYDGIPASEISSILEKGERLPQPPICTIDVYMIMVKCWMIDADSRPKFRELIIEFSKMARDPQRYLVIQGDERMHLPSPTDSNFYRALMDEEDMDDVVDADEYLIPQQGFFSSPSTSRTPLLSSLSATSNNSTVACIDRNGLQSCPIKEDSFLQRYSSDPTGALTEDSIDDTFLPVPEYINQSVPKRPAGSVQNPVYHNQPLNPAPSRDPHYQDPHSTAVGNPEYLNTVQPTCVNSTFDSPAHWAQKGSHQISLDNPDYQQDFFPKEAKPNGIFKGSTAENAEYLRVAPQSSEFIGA

[8] = molecular target: Follistatin-related protein 3 (Homo sapiens) (UniProt O95633); assay: FSTL3 binders on small-molecule microarrays, primary screen, biochemical, small-molecule microarray, 635 nm fluorescence (AID 1105); conditions: FSTL3 binding, higher = more signal;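 further: score merges emission near 667 nm and signal to noise per printed spot across three slides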
Follistatin-related protein 3 (Homo sapiens), sequence (O95633 whole entry, looked up): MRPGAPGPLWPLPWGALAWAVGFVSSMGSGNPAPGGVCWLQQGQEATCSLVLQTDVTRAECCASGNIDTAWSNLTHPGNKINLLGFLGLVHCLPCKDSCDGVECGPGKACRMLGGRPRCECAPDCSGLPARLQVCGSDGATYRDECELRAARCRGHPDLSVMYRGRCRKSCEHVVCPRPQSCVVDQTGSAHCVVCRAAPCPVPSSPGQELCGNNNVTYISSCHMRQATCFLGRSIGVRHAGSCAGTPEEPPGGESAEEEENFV

[9] = molecular target: Dickkopf-related protein 1 (Homo sapiens) (UniProt O94907); assay: DKK1 binders on small-molecule microarrays, primary screen, biochemical, small-molecule microarray, 635 nm fluorescence scan (AID 1106); conditions: DKK1 binding, higher = more signal;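 further: score merges emission near 667 nm with signal to noise over three replicate slides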
Dickkopf-related protein 1 (Homo sapiens), sequence (O94907 whole entry, looked up): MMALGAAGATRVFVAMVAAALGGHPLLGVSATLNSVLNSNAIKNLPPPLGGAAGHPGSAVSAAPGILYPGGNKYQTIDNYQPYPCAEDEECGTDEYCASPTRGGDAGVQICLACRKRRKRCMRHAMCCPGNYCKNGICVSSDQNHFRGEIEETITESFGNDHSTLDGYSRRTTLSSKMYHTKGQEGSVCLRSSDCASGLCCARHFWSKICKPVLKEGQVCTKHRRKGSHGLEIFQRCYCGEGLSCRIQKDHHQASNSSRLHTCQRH

[10] = test system: Inhibin beta A chain (activin A); assay: INHBA (activin A) binders on microarrays, primary screen, biochemical, small-molecule microarray, 635 nm fluorescence scan (AID 1107); conditions: small-molecule microarray binding, higher = more signal;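 further: mouse activin A protein probed at 4.33 µg/mL on printed slides; score merges bound-protein fluorescence near 667 nm with spot signal-to-noise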

Row | SMILES | composite z-score [1] | composite z-score [2] | composite z-score [3] | z-score [4] | composite z-score [5] | composite z-score [6] | composite z-score [7] | composite z-score [8] | composite z-score [9] | composite z-score [10]
1 | CCCC[C@@H]1C[C@H]1[C@@H](NC(=O)c1ccccc1)c1ccccc1 | -0.563 | 0.599 | 0.781 | 0.308 (inactive) | -0.232 | -0.949 | -0.151 | 0.227 | -0.256 | 0.582
2 | CN1C(=O)C2C=CC(C(O)C(c3ccccc3)c3ccccc3)N(Nc3ccccc3)C2C1=O (stereo not given) | 0.929 | 0.724 | 0.883 | 0.559 (inactive) | 1.11 | 1.32 | 0.247 | 1.07 | -0.138 | 0.596
3 | CC(C)C(O)C1C=CC2C(=O)N(C)C(=O)C2N1N1CCCCC1 (stereo not given) | 1.61 | 0.184 | 0.674 | 1.15 (inactive) | 0.709 | 0.752 | 0.403 | 0.159 | 0.13 | 0.976
4 | CN1C(=O)C2C=CC(C(O)c3ccccc3)N(NC(=O)OC(C)(C)C)C2C1=O (stereo not given) | 0.782 | 0.153 | 0.455 | 1.54 (inactive) | 0.35 | 0.459 | -0.043 | -0.0889 | -0.237 | 0.375
5 | C=C(COC)C(=O)CC[C@@H](OC(=O)c1ccccc1-c1ccccc1C(=O)O)c1ccc(CO)o1 | 1.51 | -0.4 | -0.69 | -1.24 (inactive) | 1.57 | 0.464 | 0.109 | 0.399 | 1.14 | 0.466
6 | CO[C@H]1O[C@H](CO)[C@@H](OC(=O)Nc2cccc(F)c2)[C@H](OC(=O)Nc2ccccc2-c2ccccc2)[C@@H]1OC(=O)Nc1ccccc1-c1ccccc1 | 1.13 | 0.568 | 0.74 | 1.54 (inactive) | 1.17 | 0.673 | 0.407 | 1.11 | 0.198 | 0.434
7 | O=c1cccc(-c2cccc3ccccc23)o1 | 1.06 | 0.849 | 1.23 | 0.873 (inactive) | -0.52 | -0.274 | -1.18 | -0.218 | -0.951 | 1.46
8 | C[N+](C)(C)CCCCNC(=O)[C@H]1C[C@H]2C(=O)N3CCC[C@H]3C(=O)N2[C@H]1c1ccc(O)cc1 | 1.48 | 0.0607 | -0.152 | 0.0339 (inactive) | 1.39 | 0.521 | 0.967 | 1.49 | 1.82 | -0.443
9 | C=C(/C(=C/C[C@@H](OC(=O)c1ccncc1)c1ccc(CO)o1)c1cc(C(=O)OC)ccc1OC)C(C)C | 1.32 | -0.0623 | -0.109 | 0.614 (inactive) | 1.3 | 1.14 | 0.439 | 1.13 | 0.432 | -0.0326
10 | O=C1C[C@@](C(=O)O)(c2ccc([N+](=O)[O-])cc2)[C@@H](c2ccc(CO)cc2I)N1C1CCCCC1 | 1.24 | -0.162 | 0.862 | -2.72 (inactive) | 1.27 | -0.428 | 0.126 | 0.596 | -0.605 | 0.775
11 | CC(C)N1C(=O)c2ccccc2[C@](C)(C(=O)NC2CC2)[C@@H]1c1ccc(CO)cc1 | 0.173 | 0.0976 | 0.151 | -0.0713 (inactive) | 0.13 | 0.821 | -0.415 | 0.507 | 0.33 | 0.926
12 | C[C@H]1C2[C@H](Cc3ccccc3)NC(=O)[C@]23C(=O)N[C@H](Cc2ccccc2)C(=O)N[C@H](Cc2ccccc2)C(=O)NC/C=C/CCC/C=C/C3[C@@H]2O[C@]12C (stereo not given in full) | 1.17 | -0.319 | -0.327 | -0.549 (inactive) | 0.398 | 0.309 | 0.17 | 1.4 | 0.54 | 0.645
13 | CCN(CC)c1ccc(N2CC=CC34O[C@@H]5/C=C\CCC(C)OC(=O)C5[C@H]3C(=O)N(CCCCCCO)[C@@H]4C2=O)cc1 (stereo not given in full) | 0.586 | -0.331 | 0.0224 | 0.449 (inactive) | -0.0455 | -0.624 | -0.782 | -0.622 | -0.471 | 1.04
14 | O=C1C[C@@](C(=O)O)(c2ccc([N+](=O)[O-])cc2)[C@@H](c2ccc(CO)cc2I)N1CC12CC3CC(CC(C3)C1)C2 | 0.816 | 1.23 | 1.13 | -0.0388 (inactive) | 0.248 | 0.48 | 0.12 | 0.206 | -1.1 | 0.723
15 | O=C1O[C@H](c2ccccc2)[C@H](c2ccccc2)N2[C@H]1[C@@H](C(=O)NC[C@H](O)c1ccccc1)[C@]1(C(=O)Nc3ccc(C#CC4=CCCCC4)cc31)[C@H]2c1ccc(O)cc1 | 1.29 | 0.137 | 0.176 | -2.1 (inactive) | 1.3 | 1.29 | 0.57 | 1.33 | 0.542 | -0.201
16 | CC(C)(C)OC(=O)CC[C@@]1(C(=O)NCC(O)CO)N=C(c2ccc(OCCCO)cc2)O[C@@H]1c1ccccc1 (stereo not given in full) | 0.317 | 0.652 | 0.811 | -0.658 (inactive) | 0.989 | 0.0733 | -1.19 | -0.583 | -0.693 | 0.203
17 | O=C1O[C@@H](c2ccccc2)[C@@H](c2ccccc2)N2[C@@H](c3ccc(O)cc3)[C@]3(C(=O)Nc4ccc(C#CCCO)cc43)[C@@H](C(=O)N3CCCCCCC3)[C@H]12 | 1.83 | 1.7 | 1.07 | 0.62 (inactive) | 0.837 | 0.78 | 0.201 | 1.43 | 0.843 | 1.67
18 | CCOC(=O)C=Cc1cccc(OC)c1O | -0.0095 | -0.349 | 0.165 | -1.98 (inactive) | -0.96 | -0.073 | -1.71 | -0.631 | -1.77 | -0.4
19 | NC(=O)NCC#Cc1ccc2c(c1)[C@]1(C(=O)N2)[C@H](c2ccccc2OCCO)N2[C@H](c3ccccc3)[C@H](c3ccccc3)OC(=O)[C@H]2[C@@H]1C(=O)N1CCCCCCC1 | 1.68 | 2.88 | 1.73 | -0.308 (inactive) | 0.91 | 1.35 | 1.42 | 1.6 | 1.26 | 1.88
20 | C=C(COC)C(=O)CC[C@H](OC(=O)c1cccnc1)c1ccccc1OCCO | 1.25 | 0.224 | 0.561 | 0.193 (inactive) | 1.12 | 0.844 | 0.471 | 1.27 | 0.559 | 1.22
21 | CCN(CC)c1ccc(N2CC=CC34O[C@@H]5C=CCCOC(=O)C5[C@H]3C(=O)N(CCCO)[C@@H]4C2=O)cc1 (stereo not given in full) | -1.99 | -0.404 | -0.373 | -0.542 (inactive) | -0.344 | -0.0608 | -0.365 | -0.0243 | -0.174 | 1.5
22 | COC(=O)[C@@]1(Cc2ccc(F)cc2)[C@H]2c3cc(C(=O)N4CCCC4)n(CCc4ccc(OC)c(Br)c4)c3C[C@H]2CN1C(=O)c1ccccc1 | 0.972 | 1.55 | 1.52 | -2.23 (inactive) | 0.68 | 1.33 | -0.0295 | 1.22 | -0.813 | 0.475
23 | O=C1O[C@@H](c2ccccc2)[C@@H](c2ccccc2)N2[C@@H](c3ccccc3OCCO)[C@]3(C(=O)Nc4ccc(C#CC5(O)CCCCCC5)cc43)[C@@H](C(=O)NC[C@H](O)c3ccccc3)[C@H]12 | 1.06 | 1.64 | 0.204 | -0.525 (inactive) | 1.3 | 0.868 | 0.265 | 1.08 | 0.283 | 1
24 | C[N+](C)(C)CCCC[C@@H]1NC(=O)[C@@H]2C[C@H](C(=O)NCCCCCCNC(=O)CS)[C@H](c3cccc(OCCO)c3)N2C1=O | 1.58 | -0.209 | 0.111 | -0.451 (inactive) | 0.0947 | -0.755 | -1.01 | -0.0324 | 0.383 | 0.439
25 | COC(=O)c1c2oc(c1C(=O)OC)C(=O)N[C@H](Cc1ccccc1)Cn1nncc1C1(CCCCC1)NC(=O)N[C@H](CO)CC2 | 0.0465 | 0.026 | -0.485 | -1.46 (inactive) | 0.0778 | 0.129 | 0.0246 | 0.402 | 0.452 | 0.006
26 | Cc1ccccc1/C=C/C=O | 0.939 | -0.275 | 0.297 | -0.0672 (inactive) | -0.435 | -1.09 | -0.813 | -0.303 | -0.243 | 0.612
27 | CCOC(=O)C[C@H]1[C@H](OC(=O)c2ccccc2-c2ccccc2)[C@@H](NC(=O)c2ccc(-c3ccccc3)cc2)c2cc(OCCCO)ccc2N1C(=O)c1ccccc1 | 0.154 | 0.319 | -0.181 | 0.119 (inactive) | 0.888 | 0.425 | 0.31 | 0.645 | 0.531 | -0.0094
28 | C=CC[C@@]1(C(=O)OC)N=C(c2ccc(OCCCO)cc2)O[C@@H]1c1ccccc1CN=[N+]=[N-] | 1.55 | -0.0877 | 0.892 | -1.54 (inactive) | -0.216 | -0.215 | -0.328 | 0.201 | -0.231 | 1.15
